INHIBITION data for 58 molecules are collected here from ChEMBL document CHEMBL4513216, “Probing the Open Global Health Chemical Diversity Library for Multistage-Active Starting Points for Next-Generation Antimalarials” (ACS Infect Dis, 2020).

In all, about 69,000 compounds went through this assay and about 8,600 (12%) showed an effect of 50% or more. The sample as a whole holds a higher share of strong results than the screen did.

The test concerns Plasmodium berghei. Description: Screen against P. berghei liver stage (PbLuc), transformed with Luciferase, at 10uM. In kind it is functional, HepG2. To be noted: tested at 10 uM.
With `O=C(NCC1CC1)c1n[nH]c2c1CNCC2`, the INHIBITION turned out to be -8.51%.
For `CCn1cnnc1CCNS(=O)(=O)N1CCCC1c1ccco1` (stereo not drawn) the value was 27.7%.
Then `O=C1[C@H]2CN(C3CCOCC3)C[C@H]2CN1Cc1cccnc1`, with 92%; and `CN1CC[C@]2(CN(CC3CCOCC3)C[C@H]2c2ccccc2)C1=O`, with 43.4%; and `O=S(=O)(CC1CCCCO1)Nc1cnn(Cc2ccccc2)c1` (stereo not drawn), with 33.7%.
For `Cc1cc(SC(C)(C)C)ccc1NCC(=O)NC(N)=O` the value was 32%; for `COc1ccc(C(=O)N2C[C@@H](NC(=O)N(C)C)[C@H](C(C)C)C2)c(OC)n1`, 54.6%; for `O[C@@H]1CC(CNCc2cccc(Cl)c2)(COc2cnccn2)C[C@@H]1O` (stereo partly drawn), -4.26%.
Regarding `Cc1cc(C(=O)N2CCCC3(CN(C)C(=O)O3)C2)c2ccc(F)cc2n1` (stereo not drawn), the INHIBITION worked out at 37.7%.
For the molecule `Cc1cc(C(=O)N2CCN[C@H](C)C2)c2ccc(F)cc2n1`, the INHIBITION was 12.2%.
As for `COc1ccc(OCCc2cc(C3CNCCO3)nn2C)cc1` (stereo not drawn), the INHIBITION is -5.8%.
For `Cc1cnc(C(=O)NC(CN2CCCC2=O)c2ccccc2)cn1` (stereo not drawn) the value was -15.543%.
Regarding `CN(C)C(=O)c1cccc(CNc2ccc(C#N)cn2)c1`, the INHIBITION came to 73.8%.
Then `CC1(NC(=O)Cc2cccs2)CCS(=O)(=O)C1` (stereo not drawn), with 43.1%; and `COc1ccc(-c2cc(=O)n3c(n2)CCCCC3)cc1`, with 1.45%; and `CCOCCC1(CNC(=O)c2ccncc2Cl)CCC1`, with 20.4%.
For `COC(=O)CN(C(=O)c1cccc(F)c1Cl)c1cccc(C)n1` the value was 29.8%; for `CC(C)N1CCCC(CNC(=O)c2ccnc(-n3ccnc3)c2)C1` (stereo not drawn), -33%.
On to `CN(C)c1ncc(CNC(=O)Nc2ccccc2F)n1C`, for which the INHIBITION is recorded as 48.9%.
For `CC(c1ccc(F)c(F)c1)N(C)CCS(=O)(=O)CCC(N)=O` (stereo not drawn), the INHIBITION is 41.5%.
For `c1ccc(C2CN(C3CC3)CC3(CCN(Cc4ncc[nH]4)CC3)C2)cc1` (stereo not drawn) the value was 53.3%; for `CCS(=O)(=O)N1CCc2ccc(NC(=O)NC(C)(C)C)cc21`, 46.1%.
As to `O=C1NC2(CCCN(C(=O)CCn3cccn3)C2)Oc2ccccc21` (stereo not drawn), the INHIBITION was determined as 10.385%.
Then `Cn1cc(CN2CC[C@H]3C[C@@H](c4nc(C5CC5)cs4)O[C@@H]3C2)cn1`, with 47%; and `O=C(c1ccccn1)N1CCN(c2ccc(-c3cccnc3)nn2)CC1`, with 21.6%.
For `COc1ccc(CC2CCCN2CCCC#N)cc1` (stereo not drawn) the value was 35.9%; for `CO[C@@H]1CC[C@@H](NC(=O)c2ccc(OCCN3CCCC3)cc2)[C@H]1O`, 34.25%.
For `CN(C)C(=O)N1CC2(CCN(S(C)(=O)=O)CC2)c2ccccc21` the value was -43.1%; for `Cc1nc(C(=O)N[C@H]2COC[C@@H]2N2CCCCC2)cs1`, 11.3%.
In the case of `CCOCCN1CCN([C@@H]2c3ccccc3C3(CCNCC3)[C@H]2O)CC1`, the INHIBITION was found to be 29.4%.
Regarding `CCc1nc(CC(=O)N2CCn3c(CC)nnc3C2)cs1`, the INHIBITION is -12.33%.
Then `CC(C)c1ccc(-n2ncc(C(=O)N(C)C3CCN(C)CC3)c2N)cc1`, with -29%.
Then `Cc1nc2c(NCC(C)N(C)c3ccccc3)ncnc2o1` (stereo not drawn), with 67.7%.
Then `O=C(COc1cccc2c1CCC2=O)NCc1ccccc1Cl`, with 50%.
On to `CN(C)CCN1CCC2(CCCN(Cc3cccn3C)C2)C1=O` (stereo not drawn), for which the INHIBITION was 33.1%.
For `Cc1ccccc1CC(C)NCc1c(C)nn(C)c1N1CCOCC1` (stereo not drawn) the value was 13.5%; for `CCc1cnc(N)nc1NCCC(=O)NC1CCCCC1`, 68.4%.
For `Cc1ccc(C(=O)N2C[C@@H]3OCCN(CCN4CCCC4)[C@@H]3C2)cn1` the value was 19.9%; for `CC(c1cc(O)nc(NC2CCCC2)n1)n1ncc2ccccc2c1=O` (stereo not drawn), 4.8%; for `Cc1nc(S(=O)(=O)N2CCSCC2)cn1C`, -50.7%.
For `CC(=O)N1CCCC(Cc2nccn2C)C1` (stereo not drawn) the value was 5.56%.
Consider `CC(C)Nc1nc2c(c(NC3CC3)n1)CCN(C(=O)C1CCOC1)CC2` (stereo not drawn), for which the INHIBITION came to 34.3%.
On to `c1cnc(C2CCCN2c2cnccn2)cn1` (stereo not drawn), for which the INHIBITION was 42.4%.
Then `CCc1nc(-c2ccnc(N3CCNCC3)n2)no1`, with 29.6%; and `O=c1[nH]c2cn(-c3cccc(Cl)c3)c(=O)n2n1Cc1cccc(F)c1`, with 34%.
Then `Cc1nc(C)c(C(=O)N2CCCc3c(F)cccc32)o1`, with 35.2%.
Consider `O=C(NCc1nnc2n1CCCCC2)N1CCC2(CCCCC2)C1`, for which the INHIBITION was 47.9%.
Then `CNc1snc(C)c1C(=O)N1CCCC(n2cc(C)cn2)C1` (stereo not drawn), with 58.5%.
For `c1cc(CN2CC[C@H]3O[C@@H](COCC4CCOCC4)CC[C@H]32)ccn1` the value was 52%; for `CC(NC(=O)NCCOc1ccc(Cl)cc1)c1nncn1C` (stereo not drawn), 39.7%; for `N#Cc1ccc(CCC(=O)N2CCC(CN3CCOCC3)CC2)cc1`, 37.7%.
`Cc1ccc(N2CC[C@H]3CN(C(=O)c4ccn(C)n4)C[C@H]3C2)nn1`: the INHIBITION is on record as 75.6%.
With `CN(C)Cc1cncc2c1CCN(Cc1cnn(C)c1)C2`, the INHIBITION came out at 59.8%.
As to `CN(c1ncc(S(N)(=O)=O)s1)C1CCC1`, the INHIBITION turned out to be 52.2%.
For the molecule `CCN(CC)C(=O)NCCc1ccn(-c2ccccc2)n1`, the INHIBITION came out at 7.67%.
For `C/C=C(\C)CN1C[C@H](c2cccc(OC)c2)[C@@H](N)C1` the value was -0.273%.
Consider `CCn1nc(C)cc1C(=O)OCCNc1ncnc2ccccc12`, for which the INHIBITION was 83.2%.
On to `Cc1cccc(CNC(=O)c2cccnc2N)c1`, for which the INHIBITION came out at 44.1%.
